Our source for the growth values is PubChem BioAssay (NCI).

Common to all, as to experiment: NCI-60 one-dose screen, 48 h (100 = growth as untreated, 0 = no growth, -100 = all killed)
Holding throughout (settings): 10 µM

Assay [1] concerns HCT-15 colon.
The subject of assay [2] is HT29 colon.
Assay [3] has as its system SNB-75 CNS.
Assay [4] concerns SNB-19 CNS.
Assay [5] concerns U251 CNS.
For assay [6], the system named is PC-3 prostate.
For assay [7], the system named is SK-MEL-5 melanoma.
The subject of assay [8] is UACC-62 melanoma.
Assay [9] concerns LOX IMVI melanoma.
Assay [10] concerns SK-MEL-28 melanoma.
The test system of assay [11] is SK-MEL-2 melanoma.
In assay [12] the test system is SN12C renal.
The test system of assay [13] is UO-31 renal.
Assay [14] concerns TK-10 renal.
The test system of assay [15] is ACHN renal.
In assay [16] the test system is CAKI-1 renal.
Assay [17] relates to A498 renal.
Assay [18] relates to CCRF-CEM leukemia.
Assay [19] has as its system MOLT-4 leukemia.

About 83,000 compounds went through this panel and 20% of them were active in at least one assay; those are over-represented in the sample as a whole.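 Single-dose data. Exposure time 48 hours. Values below 10 considered active.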 Values without a mark were called inactive. The source made the active and inactive calls.

Regarding `COc1ccc(C(C)=O)cc1N1C(=O)C2C(C1=O)C1(c3ccccc3)C(=O)C2(c2ccccc2)C(c2ccc(C)cc2)=C1c1ccc(C)cc1` (configuration not stated), the growth in assay [1] was 25.3%; in assay [2], 21.4%; in assay [3], 57.3%; in assay [4], 29.7%; in [5] it was 14.8%; in assay [6], 12.6%. For the same compound, the growth was -29.1% (active) in assay [7]; -70.9% (active) in assay [8]; 7.38% (active) in assay [9]; 37.6% in assay [10]; -0.955% (active) in [11]; 26.2% in assay [12]. Moreover, the growth in assay [13] was -4.71% (active); in assay [14], 13.7%; in [15], 23.1%; in assay [16] it was 6.11% (active); in assay [17] it was 54.1%; in [18], 8.66% (active). Moreover, the growth in assay [19] was 12.6%.

On to `Nc1nc2c(nnn2C2CC(O)C(CO)O2)c(=O)[nH]1` (configuration not stated), for which the growth in [1] is 41.6%; in assay [2], 51.4%; in assay [3] it was 61.8%; in [4], 94.3%; in assay [5], 54.3%; in assay [6], 26.5%. Besides, the growth in assay [7] is 87%; in assay [8], 25%; in assay [9], 19.5%; in assay [10] it was 87.5%; in assay [11], 42.8%; in assay [12], 45.3%. Also, the growth in [13] was 30.9%; in [14], 59.2%; in assay [15] it was 23.3%; in assay [16], 32.4%; in [17], 55.7%; in assay [18] it was 19.4%. The growth in [19] is 30.4%.

For the compound `CCOC(=O)c1c(C)n(-c2ccc(Cl)cc2)c2ccc(OC(=O)/C=C/c3ccccc3)cc12`, the growth was 60.8% in [1]; 66.1% in assay [2]; 66.6% in [3]; 89.7% in assay [4]; 83.2% in assay [5]; 67.7% in assay [6]. Besides, the growth in assay [7] is 79.1%; in [8], 68.1%; in assay [9] it was 91.4%; in assay [10], 81.9%; in assay [11], 64.2%; in assay [12] it was 86.6%. For the same compound, the growth in assay [13] was 83.1%; in assay [14] it was 96%; in [15] it was 98.7%; in assay [16], 103%; in assay [17] it was 68.7%; in assay [18], 75.1%. Also, in [19], the growth is 69.8%.

For the compound `COc1ccc(Nc2ccnc(N3CCN(c4ccnc5cc(Cl)ccc45)CC3)n2)cc1`, the growth in assay [1] is 7.35% (active); in assay [2], -6.34% (active); in [3], -20.9% (active); in assay [4] it was 28.7%; in assay [5] it was 8.61% (active); in [6], 0.553% (active). Besides, the growth in assay [7] is -55.1% (active); in assay [8], -4.07% (active); in [9], 4.18% (active); in assay [10], 5.19% (active); in [11], -19.3% (active); in [12], 14.1%. In addition, the growth in assay [13] was -1.7% (active); in assay [14], 4.85% (active); in assay [15] it was 11.2%; in [16], 6.78% (active); in [17] it was -6.15% (active); in assay [18] it was 2.09% (active). Also, in assay [19], the growth is -48.9% (active).

Regarding `COc1ccc(/C(CS(=O)(=O)c2ccccc2)=N\O)cc1`, the growth was 99.4% in assay [1]; 106% in assay [2]; 87% in assay [3]; 101% in [4]; 93.9% in assay [5]; 104% in assay [6]. Moreover, the growth in assay [7] was 95.8%; in assay [8] it was 95.1%; in assay [9], 111%; in assay [10], 100%; in assay [11] it was 113%; in assay [12], 96.9%. The growth in assay [13] was 104%; in assay [14] it was 92.5%; in assay [15], 109%; in [16], 101%; in assay [17], 102%; in assay [18], 96.3%. Besides, the growth in [19] was 98.4%.

Regarding `C[N+]1(CC2CO2)CCCCCC1` (configuration not stated), the growth in assay [1] is 94.9%; in assay [2], 112%; in assay [3] it was 92.9%; in [4], 104%; in assay [5] it was 107%; in assay [6], 102%. Moreover, the growth was 98.1% in assay [7]; 102% in assay [8]; 105% in assay [9]; 104% in [10]; 118% in assay [11]; 102% in assay [12]. Moreover, the growth in assay [13] is 93.4%; in [14], 114%; in [15], 101%; in assay [16], 100%; in assay [17] it was 87.8%; in assay [18] it was 109%. For the same compound, in assay [19], the growth is 112%.

As for `COc1cccc(-c2nnc(COc3ccc(-c4nc5ccccc5[nH]4)cc3OC)o2)c1`, the growth is 78.3% in assay [1]; 96.1% in assay [2]; 109% in assay [3]; 98.1% in assay [4]; 97% in assay [5]; 97.7% in assay [6]. Also, the growth in [7] was 67.4%; in [8], 95.1%; in [9], 104%; in [10] it was 98.1%; in assay [11], 99.3%; in [12], 85.9%. In addition, the growth in assay [13] was 87.9%; in assay [14] it was 132%; in [15] it was 103%; in [16], 98.7%; in assay [17] it was 71.8%; in assay [18], 44.9%. In addition, the growth in assay [19] was 71.5%.

For `C=C[C@]1(C)C=C2C(=O)[C@@]3(O)OC(=O)[C@@]4(CCCC(C)(C)[C@H]34)[C@@]2(O)CC1`, the growth is -30.5% (active) in assay [1]; -2.72% (active) in [2]; -78.8% (active) in assay [3]; 26.5% in assay [4]; -94% (active) in [5]; -74.7% (active) in [6]. For the same compound, the growth in assay [7] is -99.1% (active); in assay [8], -87.2% (active); in [9] it was -96.7% (active); in assay [10], -98.8% (active); in assay [11], -66.5% (active); in assay [12], -66.5% (active). Also, the growth in assay [13] is -99.4% (active); in [14] it was -95.5% (active); in assay [15] it was -100% (active); in [16] it was -90.6% (active); in [17], -94.6% (active); in [18] it was -31.5% (active). In [19], the growth was -13.6% (active).
